The results in this text go back to PubChem BioAssay AID485270 (The Scripps Research Institute Molecular Screening Center, 2010).

The structures appear in SMILES notation. In all, about 330,000 compounds went through this assay and about 5,800 (1.8%) were called active. Many of the other results were omitted from the sample, so actives are more common in it than they were. Unmarked numbers belong to inactive results. No stated cut-off is given here; in the data, active means inhibition mostly above about 38% (no sharp cut-off); inactive means mostly below about 40%.

Orexin/Hypocretin receptor type 1 (Homo sapiens), sequence (O43613 whole entry, looked up): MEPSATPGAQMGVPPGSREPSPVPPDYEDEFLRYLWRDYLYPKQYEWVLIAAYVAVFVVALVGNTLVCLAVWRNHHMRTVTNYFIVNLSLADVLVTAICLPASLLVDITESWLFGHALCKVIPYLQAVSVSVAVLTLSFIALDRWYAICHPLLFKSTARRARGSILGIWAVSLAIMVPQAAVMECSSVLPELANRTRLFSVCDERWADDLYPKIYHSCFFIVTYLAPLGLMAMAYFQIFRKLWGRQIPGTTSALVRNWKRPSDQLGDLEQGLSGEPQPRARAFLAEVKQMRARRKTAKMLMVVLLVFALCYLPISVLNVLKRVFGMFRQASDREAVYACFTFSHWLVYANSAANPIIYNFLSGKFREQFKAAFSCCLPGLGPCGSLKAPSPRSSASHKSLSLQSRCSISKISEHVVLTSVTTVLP

This experiment has as its target Orexin/Hypocretin receptor type 1 (Homo sapiens) (UniProt O43613). The experiment can be described thus: blocks the human orexin 1 receptor (AID 485270).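 Further: 0% = agonist challenge alone and 100% = reference antagonist.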 The settings on record: OX1R-expressing cells, FRET antagonist read-out; at 6.6 µM; stronger effect = higher value.
The term inhibition denotes the drop in the measured response relative to a control, in per cent. Take `CCn1c(=N)c(C(=O)NCCCOC)cc2c(=O)n3cccc(C)c3nc21`: the inhibition was 141% (active).
As for `C[C@H](CO)N1C[C@H](C)[C@@H](CN(C)C(=O)NC2CCCCC2)Oc2ccc(NC(=O)c3ccncc3)cc2C1=O`, the figure is 1.49%; as for `CN(c1ccccc1)S(=O)(=O)c1ccc(C(=O)N2CCN(c3ccccc3Cl)CC2)cc1`, 9.4%.
For `Cc1cccc(C(=O)N[C@H](C(=O)NCc2cccs2)C(C)C)c1` the value was 11.5%; for `Cc1cccc(N(CC(=O)N=Nc2c(O)[nH]c3ccccc23)S(C)(=O)=O)c1C`, 5.48%.
As for `Cc1ccc(-c2noc(CSc3nnnn3-c3ccccc3)n2)cc1`, the figure is 5.93%; as for `O=C1c2ccccc2C(=O)c2c1cccc2N1CCN(CCO)CC1`, 56.4% (active); as for `O=C1OCCN1C(=O)[C@H]1[C@H](c2ccccc2)C(c2ccc(F)cc2)=NN1c1ccccc1`, 5.3%.
Take `CC(=O)c1cccc(NC(=O)C2CCCN(S(=O)(=O)c3cccc4nonc34)C2)c1` (stereo unspecified): the inhibition is 24.2%.
As for `C=CC[C@@H](CC(=O)N[C@H](CO)Cc1ccccc1)C(=O)N[C@@H](COC(=O)[C@@H](CC=C)Cc1ccc(F)cc1)Cc1c[nH]c2ccccc12`, the figure is 5.38%; as for `Cc1ccc(CCNC(=O)C2CCN(S(=O)(=O)N3CCCC3)CC2)cc1`, 6.73%; as for `O=C(Cn1cnc2cc([N+](=O)[O-])ccc2c1=O)NC(=O)NCc1ccccc1`, 23.1%.
As for `Cc1nn(-c2ccccc2)c(Cl)c1/C=N/NC(=O)c1nn(C)cc1[N+](=O)[O-]`, the figure is 41.5%; as for `COc1ccc(-c2csc3nc(-c4ccccc4F)oc(=O)c23)cc1OC`, 46.9% (active); as for `COc1ccc2sc(-c3ccc(S(C)(=O)=O)cc3)c(C#Cc3cncn3C)c2c1`, 6.52%.
As for `Cn1c(N)c(C(=O)COC(=O)c2cccc(S(=O)(=O)N3CCOCC3)c2)c(=O)n(C)c1=O`, the figure is 13.1%.
`Cc1ccc2c(c1)NC(=O)[C@@]1(C)[C@@H](c3ccccc3)[C@H]3COc4ccc(Cl)cc4[C@@H]3N1C2=O`: the inhibition is 27.8%.
For `COc1ccc(CNC(=O)C[C@H]2C[C@H](C(=O)N3CCOCC3)[C@@]3(CCC4CCCC4)c4[nH]c5ccc(Cl)cc5c4CCN3C2=O)cc1OC` the value was 0.33%; for `O=C1COc2ccc(C(=O)COC(=O)CCOc3ccccc3)cc2N1`, 4.75%.
As for `COC(=O)CNC(=O)c1ccc2c(c1)S(=O)(=O)c1ccccc1C2=O`, the figure is 172% (active); as for `C=CCC[C@@H](Cc1ccc(F)cc1)C(=O)O[C@H](CNC(=O)[C@H](CC=C)CC(=O)N(CCO)Cc1ccccc1)c1ccccc1`, 13.9%; as for `CCSc1nsc(NC(=O)Nc2ccccc2OC)n1`, 6.99%.
`COc1cc(Cl)ccc1OCc1cc(C(=O)N(C)CCc2c(C)n[nH]c2C)no1`: the inhibition is 71.9% (active).
As for `CC(C)(C)n1ncc2c(=O)n(Cc3c(Cl)cccc3Br)cnc21`, the figure is 11.1%; as for `CCOc1cccc(/C=C/c2ccc3ccccc3n2)c1OC(C)=O`, 58.1%; as for `Cc1cccn2c(=O)c3cc(C#N)c(=NC(=O)c4cccnc4)n(CC4CCCO4)c3nc12` (stereo unspecified), 123% (active).
For `CCN(CC)c1ccc(NC(=O)c2ccc(Cl)nc2)cc1` the value was 17.1%.
Turning to `O=C1OC[C@@H]2CCCN2C(=O)[C@H](CC(=O)N(CCO)Cc2ccccc2)C/C=C\CC[C@@H]1Cc1ccc(F)cc1`, the inhibition is 4.88%.
For `Cc1nc2nc(SCC(=O)Nc3cccc(F)c3)[nH]c2cc1Br` the value was 57.5% (active); for `Cc1ccc(S(=O)(=O)NNC(=O)Nc2cccc3ccccc23)cc1`, 21.8%.
Regarding `Cc1cccc(NS(=O)(=O)c2ccc(C)c(C(N)=O)c2)c1`, the inhibition is 19.2%.
As for `Cc1[nH]n(C)c(=O)c1C(=O)c1c(-c2c(Cl)cccc2Cl)noc1C`, the figure is 38.8%; as for `Cc1ccc(C(=O)N2CCN(C(=O)N3CCOCC3)CC2)cc1`, 5.22%; as for `COc1ccc(-c2cc(C(=O)N(C)Cc3ccccc3)c3ccccc3n2)cc1`, 1.22%.
As for `COc1ccc(S(=O)(=O)N(C)C[C@H]2Oc3ccc(NS(=O)(=O)c4cccs4)cc3CC(=O)N([C@H](C)CO)C[C@H]2C)cc1`, the figure is 8.61%.
As for `CN1c2ccc(C=O)c3c(C=O)ccc(c23)N(C)C1(C)C`, the figure is 38.9% (active); as for `O=C(CSc1nc2ccccc2c(=O)n1-c1ccccc1F)N1CCOCC1`, 16.2%; as for `CC(=O)c1cccc(NC(=O)C2CCCN2S(=O)(=O)c2cccc3nsnc23)c1` (stereo unspecified), 110% (active).
Regarding `N/C(=N\OC(=O)CCc1ccccc1)c1ccc(Cl)cc1`, the inhibition is 18.5%.
For `CC(C)Cc1nnc(NC(=O)CCc2ccccc2)s1` the value was -12.6%.
As to `CCC(CO)Oc1cc(NC(=O)c2ccc(Cl)cc2)c2ncn(C(C)C)c2c1` (stereo unspecified), the inhibition was 0.25%.
As for `CCCCNc1c(-c2cccc(Sc3ccc(OC)cc3)c2)nc2ccccn12`, the figure is 32.8%.
For `CC(=O)O[C@H]1c2ccccc2-c2ccccc2[C@@H]1OC(C)=O`, the inhibition is 1.8%.
Take `CCOc1ccc(N(CC(=O)NCc2ccc(OC)cc2)S(=O)(=O)c2c(C)noc2C)cc1`: the inhibition was 0.77%.
As for `c1csc(-c2cn3c(n2)SCC3)c1`, the figure is 2.55%; as for `COC(=O)c1ccc(C)c(NC(=O)Cn2c(C)csc2=O)c1`, 2.56%.
For `CCCCNC(=O)CN1C(=O)NC(Cc2ccccc2)(Cc2ccccc2)C1=O` the value was 28.3%; for `Cc1csc2nc(COC(=O)c3cccc(N(C)C)c3)cc(=O)n12`, 13.4%; for `CCOc1cc(-c2cc(-c3ccc(NC(C)=O)cc3)nc(N)c2C#N)ccc1O`, 25.9%.
As for `COC(=O)N/N=C/c1cn(CCCOc2ccc(C)cc2)c2ccccc12`, the figure is 13.5%; as for `COc1ccccc1OCCNCC(O)COc1cccc2[nH]c3ccccc3c12` (stereo unspecified), 59.7% (active); as for `Nc1ncnc2c1ncn2[C@@H]1O[C@H](CNCc2cccn2-c2nccs2)[C@@H](O)[C@H]1O`, 5.52%.
In the case of `O=C(NCCCN1CCOCC1)c1ccc([N+](=O)[O-])cc1[N+](=O)[O-]`, the inhibition is 70.3% (active).
For `Cc1onc(NC(=O)c2ccc([N+](=O)[O-])o2)c1Br` the value was 33.4%; for `C#CCOCCOCCOCCNc1nc(N2CCN(C(=O)[C@H](CCCN=C(N)N)n3cc(C(N)[C@@H](C)CC)nn3)CC2)nc(N2CCN(C(=O)[C@H](CO)n3cc([C@@H](N)C(C)C)nn3)CC2)n1` (stereo partly specified), 1.49%.
Turning to `C[C@H]1CN([C@@H](C)CO)C(=O)Cc2cc(NC(=O)Cc3ccccc3)ccc2O[C@H]1CN(C)S(=O)(=O)c1cccs1`, the inhibition is 8.68%.
